For seven molecules, inhibition results are on record in ChEMBL document CHEMBL1961873, “Compounds: GSK PKIS; Assays: Nanosyn kinase panel” (2012).

For assay [1], the target named is Calcium/calmodulin-dependent protein kinase type II subunit alpha (Homo sapiens) (UniProt Q9UQM7). The settings on record: at 1 µM.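 Also: reported value is a mean percent inhibition of CAMK2A.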
The target of assay [2] is Calcium/calmodulin-dependent protein kinase type II subunit delta (Homo sapiens) (UniProt Q13557). The settings on record: at 0.1 µM.
Assay [3] shares this target. The settings on record: at 1 µM.
Assay [4] deals with T1, Calcium/calmodulin-dependent protein kinase type IV (Homo sapiens) (UniProt Q16566).
T1 sequence (whole entry): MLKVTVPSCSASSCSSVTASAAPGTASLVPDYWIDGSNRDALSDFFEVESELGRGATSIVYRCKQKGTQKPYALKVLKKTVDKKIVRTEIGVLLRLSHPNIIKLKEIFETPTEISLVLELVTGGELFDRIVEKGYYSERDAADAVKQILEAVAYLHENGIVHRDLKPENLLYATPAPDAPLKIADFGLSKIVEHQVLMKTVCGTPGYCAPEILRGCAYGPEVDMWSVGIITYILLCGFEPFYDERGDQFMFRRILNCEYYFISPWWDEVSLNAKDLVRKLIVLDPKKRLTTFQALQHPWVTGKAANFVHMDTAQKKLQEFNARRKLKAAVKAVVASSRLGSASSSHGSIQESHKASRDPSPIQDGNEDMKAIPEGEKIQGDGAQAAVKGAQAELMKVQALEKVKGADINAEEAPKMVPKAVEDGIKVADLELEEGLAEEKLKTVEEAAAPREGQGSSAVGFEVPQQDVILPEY
The following applies: at 0.1 µM.

Assay [5] concerns the target T1, Calcium/calmodulin-dependent protein kinase type IV (Homo sapiens). The following applies: at 1 µM.
For assay [6], the target named is T2, Serine/threonine-protein kinase Chk1 (Homo sapiens) (UniProt O14757).
T2 sequence (whole entry): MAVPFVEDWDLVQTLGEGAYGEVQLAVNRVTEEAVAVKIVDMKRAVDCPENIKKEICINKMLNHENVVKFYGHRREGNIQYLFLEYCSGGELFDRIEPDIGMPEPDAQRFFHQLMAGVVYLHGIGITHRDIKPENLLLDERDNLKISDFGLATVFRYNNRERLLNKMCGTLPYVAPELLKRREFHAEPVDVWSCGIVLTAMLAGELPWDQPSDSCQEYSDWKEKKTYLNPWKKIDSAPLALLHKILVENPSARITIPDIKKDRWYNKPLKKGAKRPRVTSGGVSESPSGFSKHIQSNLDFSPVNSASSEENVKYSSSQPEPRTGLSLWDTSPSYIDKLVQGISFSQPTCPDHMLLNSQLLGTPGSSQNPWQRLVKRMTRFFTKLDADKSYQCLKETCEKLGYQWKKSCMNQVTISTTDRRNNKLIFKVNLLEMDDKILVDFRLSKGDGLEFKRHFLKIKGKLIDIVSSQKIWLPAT
The following applies: at 0.1 µM.

Assay [7] addresses T2, Serine/threonine-protein kinase Chk1 (Homo sapiens). The settings on record: at 1 µM.
Assay [8] deals with Serine/threonine-protein kinase Chk2 (Homo sapiens) (UniProt O96017). The settings on record: at 0.1 µM.
For assay [9] the target is unchanged. The following applies: at 1 µM.
The target in assay [10] is Death-associated protein kinase 1 (Homo sapiens) (UniProt P53355). The following applies: at 0.1 µM.
The target is the same in assay [11]. The settings on record: at 1 µM.
The target of assay [12] is T3, Serine/threonine-protein kinase DCLK2 (Homo sapiens) (UniProt Q8N568).
T3 sequence (whole entry): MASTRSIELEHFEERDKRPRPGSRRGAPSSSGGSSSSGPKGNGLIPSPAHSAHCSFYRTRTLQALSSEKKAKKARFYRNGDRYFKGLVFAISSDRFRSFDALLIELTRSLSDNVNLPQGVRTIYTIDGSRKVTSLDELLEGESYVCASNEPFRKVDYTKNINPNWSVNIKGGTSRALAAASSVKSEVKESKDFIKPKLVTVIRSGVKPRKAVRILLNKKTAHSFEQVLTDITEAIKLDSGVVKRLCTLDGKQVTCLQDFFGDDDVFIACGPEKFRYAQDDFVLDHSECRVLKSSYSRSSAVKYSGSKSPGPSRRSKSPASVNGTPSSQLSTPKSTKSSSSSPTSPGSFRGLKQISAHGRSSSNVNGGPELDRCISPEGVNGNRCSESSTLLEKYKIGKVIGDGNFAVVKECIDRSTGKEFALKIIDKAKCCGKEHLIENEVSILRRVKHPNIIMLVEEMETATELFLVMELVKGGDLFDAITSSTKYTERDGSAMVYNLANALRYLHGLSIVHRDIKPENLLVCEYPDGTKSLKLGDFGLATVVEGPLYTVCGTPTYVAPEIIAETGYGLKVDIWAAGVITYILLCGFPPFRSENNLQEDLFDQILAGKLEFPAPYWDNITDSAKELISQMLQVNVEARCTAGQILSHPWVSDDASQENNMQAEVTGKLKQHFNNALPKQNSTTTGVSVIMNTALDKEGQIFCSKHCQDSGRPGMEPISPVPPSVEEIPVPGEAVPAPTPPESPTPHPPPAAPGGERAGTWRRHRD
The settings on record: at 0.1 µM.

For assay [13], the target named is MAP kinase-activated protein kinase 2 (Homo sapiens) (UniProt P49137). The following applies: at 0.1 µM.
The target is the same in assay [14]. The following applies: at 1 µM.
Assay [15] deals with MAP kinase-activated protein kinase 3 (Homo sapiens) (UniProt Q16644). The settings on record: at 0.1 µM.
For assay [16] the target is unchanged. The settings on record: at 1 µM.
The target of assay [17] is Serine/threonine-protein kinase MARK1 (Homo sapiens) (UniProt Q9P0L2). The following applies: at 0.1 µM.
Assay [18] has the same target. The following applies: at 1 µM.
Assay [19] has as its target MAP/microtubule affinity-regulating kinase 3 (Homo sapiens) (UniProt P27448). The settings on record: at 0.1 µM.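 Also: mean percent inhibition of MARK3 kinase activity, measured within the GSK PKIS screening panel.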
Assay [20] has as its target T3, Serine/threonine-protein kinase DCLK2 (Homo sapiens). The following applies: at 1 µM.

MAP/microtubule affinity-regulating kinase 3 (Homo sapiens), sequence (P27448 whole entry, looked up): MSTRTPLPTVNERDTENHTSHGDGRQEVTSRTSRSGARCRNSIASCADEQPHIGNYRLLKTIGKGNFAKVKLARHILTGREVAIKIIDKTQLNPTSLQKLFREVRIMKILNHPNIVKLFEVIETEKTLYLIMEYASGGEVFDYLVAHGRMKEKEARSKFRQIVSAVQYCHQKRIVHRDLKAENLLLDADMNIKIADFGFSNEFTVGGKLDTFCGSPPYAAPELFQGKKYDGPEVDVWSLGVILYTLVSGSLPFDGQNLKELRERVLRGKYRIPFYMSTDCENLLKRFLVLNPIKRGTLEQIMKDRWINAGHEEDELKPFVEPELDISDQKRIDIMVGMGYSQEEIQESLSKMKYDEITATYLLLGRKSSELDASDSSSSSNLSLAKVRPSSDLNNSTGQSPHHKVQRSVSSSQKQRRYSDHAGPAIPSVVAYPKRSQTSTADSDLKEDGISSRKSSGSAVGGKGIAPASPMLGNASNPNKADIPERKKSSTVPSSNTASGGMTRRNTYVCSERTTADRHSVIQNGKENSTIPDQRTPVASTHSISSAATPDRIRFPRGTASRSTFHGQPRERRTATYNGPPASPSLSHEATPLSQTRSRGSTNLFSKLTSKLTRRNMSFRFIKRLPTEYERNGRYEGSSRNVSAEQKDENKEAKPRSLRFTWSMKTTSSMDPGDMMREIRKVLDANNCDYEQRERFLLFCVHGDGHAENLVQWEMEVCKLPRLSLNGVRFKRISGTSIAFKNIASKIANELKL
Calcium/calmodulin-dependent protein kinase type II subunit delta (Homo sapiens), sequence (Q13557 whole entry): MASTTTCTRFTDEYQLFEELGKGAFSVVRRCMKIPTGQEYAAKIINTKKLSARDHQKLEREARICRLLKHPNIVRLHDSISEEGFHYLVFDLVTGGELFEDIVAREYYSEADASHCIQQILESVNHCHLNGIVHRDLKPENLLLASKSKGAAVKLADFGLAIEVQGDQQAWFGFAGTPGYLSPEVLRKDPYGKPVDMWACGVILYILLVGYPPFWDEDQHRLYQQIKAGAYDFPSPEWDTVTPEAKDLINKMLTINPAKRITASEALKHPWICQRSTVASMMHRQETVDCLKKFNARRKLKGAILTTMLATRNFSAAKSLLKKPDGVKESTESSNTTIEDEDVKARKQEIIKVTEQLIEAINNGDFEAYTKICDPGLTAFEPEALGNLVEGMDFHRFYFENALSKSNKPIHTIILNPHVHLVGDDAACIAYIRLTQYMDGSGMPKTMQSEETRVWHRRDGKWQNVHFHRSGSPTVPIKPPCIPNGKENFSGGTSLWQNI
MAP kinase-activated protein kinase 2 (Homo sapiens), sequence (P49137 whole entry, looked up): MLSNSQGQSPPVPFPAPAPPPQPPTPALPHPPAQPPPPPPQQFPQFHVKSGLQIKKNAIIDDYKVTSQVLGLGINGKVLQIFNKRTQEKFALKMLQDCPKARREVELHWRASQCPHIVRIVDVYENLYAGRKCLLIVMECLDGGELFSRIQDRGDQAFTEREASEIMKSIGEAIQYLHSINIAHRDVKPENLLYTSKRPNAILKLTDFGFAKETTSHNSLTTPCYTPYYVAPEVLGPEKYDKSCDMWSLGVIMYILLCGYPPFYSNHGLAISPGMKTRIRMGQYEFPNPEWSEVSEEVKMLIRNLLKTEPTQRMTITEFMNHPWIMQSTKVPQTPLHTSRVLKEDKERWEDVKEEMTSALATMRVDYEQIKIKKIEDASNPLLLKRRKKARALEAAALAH
Death-associated protein kinase 1 (Homo sapiens), sequence (P53355 whole entry, looked up): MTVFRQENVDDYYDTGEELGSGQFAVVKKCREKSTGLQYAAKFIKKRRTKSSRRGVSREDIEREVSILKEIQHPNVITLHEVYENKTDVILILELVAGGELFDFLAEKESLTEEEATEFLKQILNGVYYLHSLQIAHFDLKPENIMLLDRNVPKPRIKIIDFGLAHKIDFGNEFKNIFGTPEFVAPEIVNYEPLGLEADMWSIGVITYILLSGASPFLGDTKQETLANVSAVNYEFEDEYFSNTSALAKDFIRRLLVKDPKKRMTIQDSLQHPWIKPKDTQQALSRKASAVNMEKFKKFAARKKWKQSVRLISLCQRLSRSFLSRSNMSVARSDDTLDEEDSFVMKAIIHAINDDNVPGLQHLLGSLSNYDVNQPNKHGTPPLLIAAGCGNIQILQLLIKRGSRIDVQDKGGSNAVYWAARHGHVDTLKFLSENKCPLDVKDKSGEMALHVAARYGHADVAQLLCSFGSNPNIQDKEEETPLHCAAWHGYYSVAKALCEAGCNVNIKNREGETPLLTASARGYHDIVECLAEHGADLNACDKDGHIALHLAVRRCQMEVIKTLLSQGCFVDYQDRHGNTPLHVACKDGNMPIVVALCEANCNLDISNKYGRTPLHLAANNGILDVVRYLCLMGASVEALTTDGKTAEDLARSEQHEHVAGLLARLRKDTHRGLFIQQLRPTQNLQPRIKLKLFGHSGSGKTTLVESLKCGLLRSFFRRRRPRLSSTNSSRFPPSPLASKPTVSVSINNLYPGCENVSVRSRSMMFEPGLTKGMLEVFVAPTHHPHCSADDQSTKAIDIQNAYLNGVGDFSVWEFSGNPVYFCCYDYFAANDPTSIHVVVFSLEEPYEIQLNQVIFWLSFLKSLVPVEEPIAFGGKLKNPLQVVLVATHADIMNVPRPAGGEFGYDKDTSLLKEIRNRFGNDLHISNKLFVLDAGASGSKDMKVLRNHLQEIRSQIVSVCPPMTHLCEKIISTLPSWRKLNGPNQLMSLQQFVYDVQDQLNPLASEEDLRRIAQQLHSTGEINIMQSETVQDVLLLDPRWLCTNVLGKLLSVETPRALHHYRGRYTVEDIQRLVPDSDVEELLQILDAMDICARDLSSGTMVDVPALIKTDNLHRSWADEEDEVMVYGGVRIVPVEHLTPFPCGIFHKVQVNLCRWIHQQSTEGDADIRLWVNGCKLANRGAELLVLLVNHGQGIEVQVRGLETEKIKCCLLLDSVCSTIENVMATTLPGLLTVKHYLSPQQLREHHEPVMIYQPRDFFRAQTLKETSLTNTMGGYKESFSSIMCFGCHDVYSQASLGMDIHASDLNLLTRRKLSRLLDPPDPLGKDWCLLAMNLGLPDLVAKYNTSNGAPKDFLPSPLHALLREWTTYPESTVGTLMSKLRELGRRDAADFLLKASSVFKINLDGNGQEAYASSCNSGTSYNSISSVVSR
MAP kinase-activated protein kinase 3 (Homo sapiens), sequence (Q16644 whole entry, looked up): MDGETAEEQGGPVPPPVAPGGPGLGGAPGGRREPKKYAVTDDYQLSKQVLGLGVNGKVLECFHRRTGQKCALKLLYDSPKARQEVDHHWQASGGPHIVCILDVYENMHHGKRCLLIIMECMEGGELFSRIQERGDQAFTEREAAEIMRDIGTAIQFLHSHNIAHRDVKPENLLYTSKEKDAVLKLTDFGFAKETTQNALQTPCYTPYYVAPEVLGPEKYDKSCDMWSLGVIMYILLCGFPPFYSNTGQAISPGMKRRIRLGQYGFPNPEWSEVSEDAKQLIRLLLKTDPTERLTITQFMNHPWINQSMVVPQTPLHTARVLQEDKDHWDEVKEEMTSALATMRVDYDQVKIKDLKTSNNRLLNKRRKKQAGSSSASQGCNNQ
Serine/threonine-protein kinase MARK1 (Homo sapiens), sequence (Q9P0L2 whole entry, looked up): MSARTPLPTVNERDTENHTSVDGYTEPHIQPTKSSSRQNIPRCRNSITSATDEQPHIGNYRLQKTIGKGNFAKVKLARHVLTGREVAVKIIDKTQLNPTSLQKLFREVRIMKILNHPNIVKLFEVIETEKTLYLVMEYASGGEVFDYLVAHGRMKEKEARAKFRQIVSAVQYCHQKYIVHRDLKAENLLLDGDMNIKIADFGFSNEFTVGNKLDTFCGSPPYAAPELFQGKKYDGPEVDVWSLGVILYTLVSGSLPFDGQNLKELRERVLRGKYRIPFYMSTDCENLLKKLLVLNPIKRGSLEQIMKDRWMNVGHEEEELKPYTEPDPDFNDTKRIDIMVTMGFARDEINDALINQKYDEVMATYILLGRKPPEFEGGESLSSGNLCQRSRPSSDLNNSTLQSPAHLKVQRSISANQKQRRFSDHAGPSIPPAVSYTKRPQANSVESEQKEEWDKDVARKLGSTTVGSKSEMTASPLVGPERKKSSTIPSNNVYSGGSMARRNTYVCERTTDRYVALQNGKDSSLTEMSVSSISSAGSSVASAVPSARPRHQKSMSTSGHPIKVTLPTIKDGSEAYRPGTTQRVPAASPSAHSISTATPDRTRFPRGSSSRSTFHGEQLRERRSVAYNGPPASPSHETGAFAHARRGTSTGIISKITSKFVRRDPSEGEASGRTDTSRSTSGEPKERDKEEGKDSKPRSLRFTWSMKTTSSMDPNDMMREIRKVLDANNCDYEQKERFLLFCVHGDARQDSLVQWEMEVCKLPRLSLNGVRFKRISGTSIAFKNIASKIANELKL
Serine/threonine-protein kinase Chk2 (Homo sapiens), sequence (O96017 whole entry): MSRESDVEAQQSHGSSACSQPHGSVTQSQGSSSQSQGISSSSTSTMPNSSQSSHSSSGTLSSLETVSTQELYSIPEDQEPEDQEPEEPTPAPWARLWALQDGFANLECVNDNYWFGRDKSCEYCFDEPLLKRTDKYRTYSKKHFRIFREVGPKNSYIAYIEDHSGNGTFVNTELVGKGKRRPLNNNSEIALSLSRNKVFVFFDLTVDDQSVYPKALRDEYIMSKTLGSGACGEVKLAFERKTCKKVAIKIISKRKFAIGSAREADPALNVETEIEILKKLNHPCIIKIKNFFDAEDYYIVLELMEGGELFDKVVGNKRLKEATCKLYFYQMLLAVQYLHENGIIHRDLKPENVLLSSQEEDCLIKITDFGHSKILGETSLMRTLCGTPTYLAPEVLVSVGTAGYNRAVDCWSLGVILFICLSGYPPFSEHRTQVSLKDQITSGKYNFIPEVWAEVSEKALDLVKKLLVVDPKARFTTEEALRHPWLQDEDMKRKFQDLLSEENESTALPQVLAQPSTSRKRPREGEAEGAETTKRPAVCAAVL

One may read the inhibition as the relative decrease from the control value, in per cent. As to `COC(=O)Nc1nc2cc(Oc3ccc(NC(=O)Nc4cccc(C(=O)O)c4)cc3)ccc2[nH]1`, the inhibition in assay [1] was 3.09%; in [2], 1.92%; in [3] it was 1.91%; in assay [4], -1.16%; in [5], -2.08%; in assay [6], -3.62%. The inhibition in [7] is -0.43%; in assay [8], 0.25%; in assay [9], 6.26%; in assay [10] it was 1.22%; in assay [11] it was 0.01%; in assay [12] it was -6.21%. Further, the inhibition in assay [13] was 0.64%; in [14] it was 0.43%; in assay [15], 0.86%; in assay [16] it was -0.42%; in assay [17] it was 0.32%; in assay [18], 3.08%. Moreover, in assay [19], the inhibition came to 1.09%.

As to `NC(=O)c1cccc(Nc2nccc(Nc3cccc4[nH]ncc34)n2)c1`, the inhibition in assay [1] was -1.01%; in assay [2], -1.68%; in [3] it was 3.58%; in assay [4], 1.19%; in [5] it was 2.27%; in assay [6], 1.94%. The inhibition was 44.1% in assay [7]; -2.95% in assay [8]; 9.48% in [9]; 0.17% in assay [10]; 0.2% in assay [11]; 0.29% in [20]. The inhibition in [13] was -2.49%; in assay [14], -2.06%; in assay [15], -2.55%; in [16], -2.42%; in [17], -1.84%; in assay [18], 11.7%. Moreover, the inhibition in assay [19] is 2.03%.

As to `CNC(=O)c1cncc(/C=C/c2c(Cl)cccc2Cl)c1`, the inhibition stood at 4.95% in assay [1]; 3.11% in assay [2]; 8.55% in assay [3]; 0.01% in assay [4]; 3.19% in assay [5]; 0.16% in assay [6]. Also, the inhibition is 4.57% in assay [7]; 2.6% in [8]; 9.62% in [9]; 2.23% in assay [10]; 0.5% in [11]; -4.5% in assay [12]. Further, the inhibition is -0.73% in [20]; 0.7% in assay [13]; 2.98% in assay [14]; 2.14% in assay [15]; 1.96% in assay [16]; 2.05% in assay [17]. The results for the inhibition in [18] and in [19] were 2.47% and 1.82%, respectively.

As to `CS(=O)(=O)Nc1ccc(N/C=C2\C(=O)Nc3ccccc32)cc1`, the inhibition in [1] is -2.22%; in [2], -2.44%; in assay [3], 4.73%; in [4], -0.09%; in assay [5], -1.35%; in [6], -0.22%. Moreover, the inhibition is 5.75% in [7]; -1.67% in [8]; 10.4% in assay [9]; -1.81% in assay [10]; -2.55% in assay [11]; -2.55% in assay [12]. The inhibition in assay [20] was -4.45%; in assay [13], -1.85%; in [14], -1.69%; in assay [15] it was -2.11%; in [16], -2.88%; in assay [17] it was 3.85%. Further, the figures for the inhibition in assay [18] and in assay [19] were 23.8% and 0.83%, respectively.

Consider `CC1=C(C(=O)Nc2ccc3[nH]ncc3c2)C(c2ccc(Cl)c(Cl)c2)CC(=O)N1` (stereo not given), for which the inhibition in assay [1] was 2.88%; in assay [2], 2.72%; in [3], 3.98%; in assay [4], 1.22%; in assay [5] it was 2.09%; in assay [6], -1.3%. Moreover, the inhibition in [7] is -0.85%; in assay [8], 1.4%; in [9], 4.28%; in assay [10], -2.03%; in [11], -1.58%; in assay [20], 0.32%. In addition, the inhibition in assay [13] was 0.89%; in assay [14], -0.26%; in assay [15] it was 2.5%; in [16] it was 1.83%; in assay [17] it was 0.33%; in [18], 5.92%. Besides, in assay [19], the inhibition was 2.97%.

In the case of `CS(=O)(=O)CCNCc1nc(-c2ccc3ncnc(Nc4ccc(F)c(Cl)c4)c3c2)cs1`, the inhibition is 3.45% in [1]; 1.76% in [2]; 3.83% in assay [3]; -0.31% in [4]; 0.31% in [5]; 2.71% in assay [6]. In addition, the inhibition in [7] is 3.9%; in assay [8], -0.4%; in assay [9] it was 1.15%; in assay [10], 4.88%; in assay [11], 6.48%; in assay [12], 0.59%. The inhibition in assay [13] amounted to 1.59%; in [14] it was 0.26%; in assay [15], 2.16%; in [16], 1.58%; in [17], 1.43%; in assay [18], 1.33%. Further, the inhibition in assay [19] turned out to be 1.69%.

Take `Cc1ccc(C(=O)NC2CCCCC2)cc1-c1ccc(C(=O)NCC2CC2)cc1`: the inhibition in [1] came out at 4.57%; in [2], 4.88%; in assay [3] it was 2.35%; in [4], 3.22%; in [5], 3.67%; in [6], 6.06%. Moreover, the inhibition in [7] turned out to be 5.14%; in [8], 1.33%; in [9] it was 1.29%; in [10], 3.76%; in assay [11], 5.32%; in [12], 3.45%. Besides, the inhibition was found to be 0.37% in assay [13]; 0.95% in assay [14]; 1.78% in assay [15]; 4.53% in assay [16]; 1.97% in [17]; 0.65% in [18]. Also, in [19], the inhibition was determined as 3.7%.
